Among all 2,300 compounds or so, about 1,400 (61%) were called active. Inconclusive results (about 7%) are left out. How the calls were made is not given here. The set was probably picked from earlier hits. Not all results are given here. Potency and affinity values are given separately.

Chain of FAD-linked sulfhydryl oxidase ALR (Homo sapiens) (P55789 whole entry, looked up): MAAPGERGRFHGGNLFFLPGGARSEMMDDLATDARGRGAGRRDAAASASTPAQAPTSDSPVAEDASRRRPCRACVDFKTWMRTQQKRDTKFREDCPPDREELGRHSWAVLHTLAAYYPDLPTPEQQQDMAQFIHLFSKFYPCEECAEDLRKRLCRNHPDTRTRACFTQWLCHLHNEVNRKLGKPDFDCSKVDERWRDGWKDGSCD

This experiment concerns the target FAD-linked sulfhydryl oxidase ALR (Homo sapiens) (UniProt P55789). The experiment is described as follows: ALR-catalysed DTT oxidation blockers – biochemical, H2O2 detection, luminescence, cherry-pick, dose response (AID 493248). As to conditions: purified ALR, H2O2 HRP-luminol luminescence; at 10 µM (top of the series).
Take `Cn1nnnc1SCc1ccc(C(=O)Nc2nccs2)cc1`: the activity change, negative = inhibition is -48.1%.
Consider `O=C1NCCCc2c1oc1ccc(O)cc21`, for which the activity change, negative = inhibition was 36.1%.
The result for `Nc1nn2cc(-c3ccccc3)nc2c2ccccc12` reads -12.4%; that for `COC(=O)CNS(=O)(=O)c1ccc(Cc2ccc(S(=O)(=O)NCC(=O)OC)cc2)cc1`, 3.52%; that for `CCCc1cc(=O)[nH]c(Nc2ccc(O)cc2)n1`, -100%.
With `Cn1cccc1C(=O)OCc1csc(-c2ccccc2)n1`, the activity change, negative = inhibition is 0.233%.
As for `O=C(c1ccc(Cl)s1)N1CCN(c2ccccc2)CC1`, the activity change, negative = inhibition is -20%.
The result for `O=C(c1cc(C2CC2)on1)N1CCN(c2ccccc2)CC1` reads -8.71%.
The result for `Cc1cc(C(=O)CC#N)c(C)n1CC(F)(F)F` reads -17.1%; that for `COc1cccc(/C=N/NC(=O)CNC(=O)c2cccnc2)c1O`, -19%; that for `CCN1CCSc2ccc(C(=O)NCc3cccc(F)c3)cc21`, 16%.
For `CCCC(C(=O)O)n1c(O)c(C=C2N=c3ccccc3=N2)sc1=S` (centres undefined), the activity change, negative = inhibition was -50.1%.
As to `O=C(c1ccco1)n1nc(-c2ccccc2)nc1NCc1ccco1`, the activity change, negative = inhibition was -41.9%.
The result for `O=[N+]([O-])c1cc2c(cc1/C=N/n1c(-c3ccccc3)n[nH]c1=S)OCO2` reads -34.5%.
For `CC(C)c1cc(C(=O)N/N=C/c2ccco2)n[nH]1`, the activity change, negative = inhibition was determined as 21.6%.
In the case of `CC(=C\c1ccccc1)/C=C1/SC(=O)N(CCCC(=O)Nc2ccc(C(=O)O)cc2)C1=O`, the activity change, negative = inhibition amounted to 1.78%.
The result for `S=c1[nH]nc(Cc2ccccc2)n1-c1ccccc1` reads -7.81%; that for `CC(=O)Oc1ccc(Nc2ccccc2)cc1`, -1.83%; that for `COc1ccc2oc3cc(C)[n+]([O-])c(-c4ccc(C)cc4)c3c2c1`, -57.4%.
Take `O=C(O)CC/C(=C\c1ccccc1[N+](=O)[O-])c1nc2ccccc2s1`: the activity change, negative = inhibition is -55.4%.
With `COc1ccc(-c2noc(CN3CCN(c4ccccc4F)CC3)n2)cc1OC`, the activity change, negative = inhibition was -0.443%.
The result for `C(=N\Nc1ncnc2ccccc12)/c1ccccc1` reads -47.4%; that for `O=C(O)CCCN1C(=O)/C(=C\c2ccc(-c3nc4ccccc4s3)o2)SC1=S`, -22.6%; that for `COc1cc(/C=C2\SC(=S)N(NC(=O)c3ccc(O)cc3)C2=O)ccc1O`, -100%.
On to `COc1ccc(C(=O)N/N=C(/C)c2ccc(N3CCCCC3)cc2)cc1`, for which the activity change, negative = inhibition is -0.469%.
The result for `COc1cc(NC(=O)NCCN2CCN(c3ccccc3)CC2)cc(OC)c1OC` reads -25.8%.
Consider `COc1ccc(OC)c(NC(=O)CN(c2ccc(C(C)C)cc2)S(=O)(=O)c2c(C)noc2C)c1`, for which the activity change, negative = inhibition is 28.2%.
Consider `COc1c(C)cccc1C(=O)Nc1ccc(CN2CCCCC2)cc1`, for which the activity change, negative = inhibition is 7.1%.
As for `COc1ccc(NC(=O)c2cccnc2N2CCCC2)cc1`, the activity change, negative = inhibition was 19.3%.
The result for `CCCN1C(=O)c2ccc(C(=O)Nc3ccccc3C(=O)O)cc2C1=O` reads -23.6%; that for `O=C(Nc1cc([N+](=O)[O-])ccc1O)c1ccc2c(c1)C(=O)N(Cc1ccco1)C2=O`, -17.4%.
The result for `COc1ccc(C)cc1NCc1ccc(OC)c(C)c1OC` reads -55.4%; that for `Cc1ccc(N2CC(=O)N(NC(=O)CN3CCN(c4ccccc4)CC3)CC2=O)cc1`, -47.4%.
On to `COc1ccc(C(=O)N/N=C/C2CC=CCC2)cc1OC` (centres undefined), for which the activity change, negative = inhibition is -39.6%.
The result for `CN1C(=O)C2C(c3ccc(N(C)C)cc3)=NN(Cc3ccccc3)C2C1=O` (centres undefined) reads -0.925%; that for `Fc1ccc(-n2c(-c3ccc4c(c3)OCO4)n[nH]c2=S)cc1Cl`, -56.2%; that for `Cc1nc2cc(N)ccc2n1-c1ccccc1`, 367%.
The result for `CC1=Nc2ccccc2N=C(N)C1c1ccccc1` (centres undefined) reads -61.3%.
The result for `Cc1cc(C(=O)NNc2ccc(F)cc2F)no1` reads 5.89%; that for `COc1cc(C(=S)N(C)C)ccc1O`, -5.3%.
On to `Oc1ccc(/C=N/N=C/c2ccc(O)cc2)cc1`, for which the activity change, negative = inhibition is 256%.
Consider `O=Cc1ccc(O)c(O)c1`, for which the activity change, negative = inhibition is -17.2%.
On to `Oc1ccc(N=Cc2ccc(O)c(O)c2)cc1`, for which the activity change, negative = inhibition is 102%.
As for `CC(C)CNC(=O)C(=O)N/N=C/c1cccs1`, the activity change, negative = inhibition is -15.3%.
The result for `CCn1c(O)c(/C=N/n2cnnc2)sc1=S` reads -33%.
On to `Cc1cccc(NCCNc2cccc(C)c2)c1`, for which the activity change, negative = inhibition was -44.1%.
The result for `Cc1cccc(N/N=C/c2ccncc2)c1` reads -105%; that for `C/C(=N\NC(=O)CCCNc1ccc(C)cc1)c1ccccn1`, 419%; that for `CC(C)C(=O)c1ccc(O)c(O)c1`, -24.1%.
In the case of `Cc1cccc(Nc2nc(N)nc(CCl)n2)c1C`, the activity change, negative = inhibition is -38.4%.
On to `CN(C)CCC(=O)N1c2ccccc2Sc2ccc(C(F)(F)F)cc21`, for which the activity change, negative = inhibition was -13.8%.
The result for `CCNc1nc(OC)nc(N(OC)S(=O)(=O)c2ccc(C)cc2)n1` reads -55.8%.
The result for `CC(C)(O)C#Cc1ccc(C(=O)NC2CCCCC2)s1` reads -45.6%.
The result for `O=S(=O)(Cc1ccccc1)N(O)c1ccccc1` reads -38.7%; that for `CCCN1C(=O)c2cc(C(=O)NC3CCCCCC3)ccc2C1O` (centres undefined), -16.6%; that for `Nc1c(Cl)ncnc1N/N=C/c1cccc(O)c1`, -7.72%.
With `Cc1ccc(NC(=O)CCC(=O)N/N=C/c2ccc(O)cc2)cc1`, the activity change, negative = inhibition is -2.67%.
The result for `O=C(CCn1cnc2ccccc21)N/N=C/c1ccc(O)cc1` reads -88.9%; that for `O/N=C/c1cccn1-c1ccc(O)cc1`, -99.2%; that for `O=C(C[n+]1ccccc1)N/N=C/c1ccc(O)cc1`, -108%.
Regarding `O=c1oc2ccccc2n1CSC1=NCCS1`, the activity change, negative = inhibition is -21.8%.
For `O=[n+]1cc(-c2cc3ccccc3o2)n([O-])c2c1CCCC2`, the activity change, negative = inhibition was -33.9%.
The result for `Cc1cc(Nc2ccccc2)n(CCC#N)n1` reads -16.4%; that for `CC(C)NC(=O)c1ccccc1S(=O)c1ccccc1C#N` (centres undefined), -2.78%.
The result for `CN(C)c1ccc(/C(=N\O)C(F)(F)F)cc1` reads -20%; that for `Cc1ccc(Nc2c(F)c(F)c(F)c(F)c2C(=O)O)c(C)c1`, -51.9%.
The result for `O=C(O)c1ccccc1Nc1ccccc1` reads -21%; that for `Cc1ccc(O)c(-c2cc(C(F)(F)C(F)F)[nH]n2)c1`, 3.95%.
On to `COc1ccc([N+](=O)[O-])cc1NC1CCCCC1`, for which the activity change, negative = inhibition is -14.6%.
For `COc1ccc(CCC(=O)N2CCCC(Nc3ccc(OC)cc3)C2)cc1` (centres undefined), the activity change, negative = inhibition was found to be 9.94%.
The result for `Cc1ccc2[nH]cc(CCNC(=O)c3cccnc3)c2c1` reads -59.6%; that for `Cn1c(=O)c2c(-c3ccccc3)n(-n3cnnc3)cc2n(C)c1=O`, -14.5%.
`C=CCN1CCc2cc(O)c(O)cc2C(c2ccccc2)C1` (centres undefined): the activity change, negative = inhibition is -91.4%.
The result for `Cc1cccc(C2CN(C)CCc3c2cc(O)c(O)c3Cl)c1` (centres undefined) reads -100%; that for `Cn1c(=O)[nH]c(=O)c2c1[nH]c(=S)n2Cc1ccc(Cl)cc1`, -38.6%.
As for `CCN1CCN(Cc2nc3c(c(=O)n(C)c(=O)n3C)n2CC(=O)c2ccccc2)CC1`, the activity change, negative = inhibition stood at 13.8%.
The result for `CCCCCn1c(Br)nc2c1c(=O)n(CC(N)=O)c(=O)n2C` reads -20.4%; that for `N#C/C(N=Nc1ccccc1O)=N\Nc1ccccc1O`, 22.3%; that for `CC(C)(C)Nc1c(-c2cccs2)nc2ccccn12`, -39.4%.

Source of the values: PubChem BioAssay AID493248 (Broad Institute, 2011).
